FBA Mtb inh: Mtb fructose-bisphosphate aldolase inhibition; AID 588726; inhibition, % at 1 µM; hit rate 2.3% among 360,000; purified M. tuberculosis FBA, fluorescence read-out; in the data active = inhibition above about 27%;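 also: 0% = vehicle and 100% = reference inhibitor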
GDH-TPI inh: inhibits GDH-TPI coupling enzymes, artifact for Mtb FBA screen | hit rate 1.2% among 360,000 | inhibition, % at 4.8 µM | GDH-TPI coupled enzyme counterscreen, NADH absorbance; in the data active = inhibition above about 30%;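 also: 0% = DMSO wells and 100% = wells lacking the enzyme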
Mtb bLac sens: beta-lactam sensitization of Mtb H37Rv. hit rate 0.27% among 330,000. AID 434955. inhibition, % at 25 µM. M. tuberculosis H37Rv growth with meropenem, percent inhibition;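 also: growth measured after seven days incubation then overnight dye step; 0% = bacteria only wells and 100% = bacteria with antibiotic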
Rv3671c protease: Rv3671c (M. tuberculosis) protease inhibition; P9WHR9; inhibition, % at 5.96 µM; hit rate 0.048% among 320,000; in the data active = inhibition above about 38%;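 also: extracellular domain of Rv3671c used as enzyme; 0% = enzyme with DMSO and 100% = no enzyme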
RecA intein inh: inhibitors of M. tuberculosis RecA intein splicing. AID 2221. cell-free RecA intein splicing, fluorescence. inhibition, % (no concentration beside the values). P9WHJ3. hit rate 0.75% among 290,000; in the data active = inhibition above about 30%;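 also: 0% = vehicle wells and 100% = reference inhibitor control wells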
Mtb UGM inh: Mtb UDP-galactopyranose mutase inhibition; purified UGM, fluorescence polarization probe displacement; AID 504406; inhibition, % at 10 µM; hit rate 0.06% among 320,000; in the data active = inhibition above about 10%, passing the limit was not always enough
GFP chromophore: counter-screen: blocks GFP chromophore formation. shares compounds with RecA intein inh. cell-free GFP chromophore formation, fluorescence. EC50, µM. hit rate 83% among 2,100. AID 434968
* = called active by the depositor; u = inconclusive; x = no result shown; + = active, no number. Hits are enriched below; roughly 4% of the tested compounds scored in any of these assays. Unless noted, no rule for the calls is given here.

SMILES	FBA Mtb inh	GDH-TPI inh	Mtb bLac sens	Rv3671c protease	RecA intein inh	Mtb UGM inh	GFP chromophore
N#CC(C(=O)Nc1cccc(Cl)c1)=C1Nc2ccccc2N1	0	30	-2	5	0	0	x
COC(=O)CS(=O)(=O)c1nnc([C@H](Cc2ccccc2)NC(=O)OC(C)(C)C)o1	5	1	-7	2	69*	0	14*
Cc1cccc(C)c1NC(=O)C1(C)CCC(=O)N1C1CC1 (stereo unspecified)	0	x	x	x	x	x	x
Cc1cccc(CCN(C(=O)c2csnn2)C(C(=O)NC2CCCC2)c2ccco2)c1 (stereo unspecified)	-2	-3	1	-11	3	0	x
Cc1ccc(NC(=O)c2cc(-c3ccccc3)nn2-c2ccccc2)cc1	0	11	13	-9	1	-2	x
C[C@@H]1C(=O)N(c2ccccc2)[C@@H]1c1ccncc1	0	2	x	x	x	x	x
CCN(CC)CCN1C(=O)c2cccc3cc(N)cc(c23)C1=O	2	16	1	0	46*	5	0.42*
Cc1ccc(S(=O)(=O)Oc2ccc(C3C4=C(CCCC4=O)OC4=C3C(=O)CCC4)cc2)cc1	4	13	0	6	-1	-2	x
CC1=NN(c2ccccc2)C(=O)/C1=C/c1cccs1	1	16	-10	-177	85*	1	6*
CC1CCC2(CC1)NC(=O)N(CC(=O)Nc1cccc(C#N)c1)C2=O (stereo unspecified)	2	3	-6	-8	x	x	x
CCCCN(C(=O)c1cccc2c(=O)c(C)c(-c3ccccc3)oc12)c1ccccc1	-4	7	x	x	33*	x	>38
CCS(=O)(=O)c1ncc(Cl)c(C(=O)Nc2ccc(S(=O)(=O)N(C)c3ccccc3)cc2)n1	1	12	11	-176	97*	0	1.6*
C=CCSC(=C(C#N)C#N)c1cc2c([nH]1)CCCC2	-11	2	23	0	70*	-2	17*
Cc1[nH]n(-c2ccccc2)c(=O)c1/C=N/NC(=O)c1ccc(O)cc1O	16	36*	3	15	41*	2	2.8*
O=C(O)c1ccc(N2C(=O)/C(=C/c3ccc(-c4ccc([N+](=O)[O-])cc4)o3)C=C2c2ccccc2)cc1	-4	-5	98	-19	32*	1	>38
Cc1cccc(N2C(=O)C(Cl)=C(N3CCOCC3)C2=O)c1	0	24	u	0	87*	0	4.5*
Cc1cccc(CS(=O)(=O)c2nnc([C@H](Cc3ccccc3)NC(=O)OC(C)(C)C)o2)c1	-2	-5	13	-22	36*	-2	11*
Cc1cc(C)cc(Oc2coc3cc(OC(=O)c4cccs4)ccc3c2=O)c1	7	1	7	-20	34*	0	>38
COc1ccc(C(=O)NCC(=O)N2CCN(C(=O)c3ccco3)CC2)cc1OC	0	1	x	x	x	x	x
CC1=NN(c2ccc(Cl)c(C(=O)O)c2)C(=O)/C1=C\c1ccc(-c2ccc(C(=O)O)cc2)o1	2	6	x	x	36*	x	0.81*
Cc1nc(-c2ccccc2)ccc1C(=O)O	1	0	-3	-2	0	3	x
Cc1cncc(NCc2ccc3c(c2)OCO3)n1	3	19	x	x	x	x	x
Cc1[nH][nH]c(=O)c1C(c1ccc(Cl)cc1)c1c(C)[nH][nH]c1=O	0	-10	-2	-2	98*	1	1.3*
CCCCCC(=O)O[C@]1(C(C)=O)CC[C@H]2[C@@H]3CCC4=CC(=O)CC[C@]4(C)[C@H]3CC[C@@]21C	0	0	12	4	33*	3	>38
O=C(NCc1cccc(C(F)(F)F)c1)c1ccc2c(c1)OCCO2	6	-1	1	2	-2	2	x
SMILES	FBA Mtb inh	GDH-TPI inh	Mtb bLac sens	Rv3671c protease	RecA intein inh	Mtb UGM inh	GFP chromophore
Cc1nnc(NC(=O)c2nc(S(=O)(=O)Cc3ccccc3)ncc2Cl)s1	1	11	-2	-4	56*	-1	16*
CCOC(=O)c1c(NC(=S)N2CCOCC2)sc2c1CCN(C(=O)OCC)C2	1	-1	66	8	39*	0	33*
COCCN(C(=O)COC(=O)C1CC1C)c1c(N)n(Cc2ccccc2)c(=O)[nH]c1=O (stereo unspecified)	-2	-1	-8	1	1	-1	x
CCOC(=O)c1c(C)sc2c1N(C(=O)CCl)c1cc(Cl)ccc1S2	3	6	95	1	55*	-3	1.6*
O=C1OC[C@H]2CCCN2C(=O)[C@@H](CC(=O)N(CCO)Cc2ccccc2)C/C=C\C[C@@H]1Cc1ccc(F)cc1	-1	-7	-1	2	x	-3	x
O=c1[nH]c(O)c(N=Nc2cc([N+](=O)[O-])ccc2O)c(=O)[nH]1	-26	14	-7	-47	73*	0	12*
COc1cccc(/C=N/Nc2nc3ccccc3[nH]2)c1OC	-1	14	-4	6	0	0	x
Cc1ccc(SCc2[nH]nc3c2C(c2ccco2)C(C#N)=C(N)O3)cc1 (stereo unspecified)	-5	-5	5	0	73*	1	25*
Cc1ccc(-c2cn3cccc(C)c3n2)cc1	27	3	x	x	-1	x	x
O=C(CC(c1ccccc1)c1ccccc1)Nc1ccc(C(=O)O)cc1	1	-6	1	1	2	-1	x
CC(C)c1[nH]nc2c1C1(CCN(Cc3ccccc3)CC1)C(C#N)=C(N)O2	1	-9	1	-2	68*	1	21*
CCCC(NC(=O)C(C)Sc1nnnn1C1CC1)c1ccccc1 (stereo unspecified)	1	6	-7	5	x	-2	x
Cc1c(OCC(=O)Nc2cccnc2)ccc2c3c(c(=O)oc12)CCC3	6	6	-2	3	94*	-7	10*
O=S(=O)(Cc1ccccc1)NCCc1cccc(Cl)c1	1	-3	3	x	2	1	x
Oc1ccc(O)c(Cc2nc3ccccc3s2)c1	6	0	-2	-5	31*	2	>38
COCCCNc1oc(/C=C/c2ccccc2)nc1C#N	x	30	1	-4	-3	-1	x
CC(C)(C)c1ccc(-n2nc(C#N)c(Cl)cc2=O)cc1	4	8	x	x	93*	x	2.6*
CCCCCCCCCCOC(=O)Cn1c(COc2ccccc2OC)[n+](C)c2ccccc21	-1	5	54	4	49*	-1	12*
N#Cc1c(N2CCCCC2)nc(N2CCCCC2)c2c1CCN(Cc1ccccc1)C2	12	19	26	-1	-1	-2	x
O=S(=O)(NC1Cc2ccccc2C1)c1ccccc1	1	12	6	x	1	-1	x
Cc1ccc(N2C(=O)C(Cl)=C(N3CCN(C)CC3)C2=O)c(C)c1	-6	8	96	-7	81*	1	6.4*
COc1cc(C2=CCN(C(C)=O)CC2)ccc1OC(C)=O	-1	11	-10	-2	-3	-1	x
CC(C)(C)NC(=O)C[C@H]1C[C@H](C(=O)N2CCCCC2)[C@@]2(C)c3[nH]c4cc(-c5ccco5)ccc4c3CCN2C1=O	21	3	x	x	x	x	x

High-throughput results (PubChem BioAssay)
